Reference: paper PMC7862700, “An all-to-all approach to the identification of sequence-specific readers for epigenetic DNA modifications on cytosine”

Key:
Assay in all cases: DAPPL (digital affinity profiling via proximity ligation, sequencing); 10 mM Tris-HCl pH 7.5, 50 mM NaCl, 1 mM DTT, 4% glycerol, room temperature, 30 min; GST-TFs on glutathione beads, 16-mer random dsDNA library, 0.1% formaldehyde crosslink after washing; high values mean tight binding
[1] = target: T1, FLI1 (Homo sapiens, UniProt Q01543 1-452); conditions: protein: recombinant; tags: N-terminal GST; dsDNA, one strand shown
T1 sequence: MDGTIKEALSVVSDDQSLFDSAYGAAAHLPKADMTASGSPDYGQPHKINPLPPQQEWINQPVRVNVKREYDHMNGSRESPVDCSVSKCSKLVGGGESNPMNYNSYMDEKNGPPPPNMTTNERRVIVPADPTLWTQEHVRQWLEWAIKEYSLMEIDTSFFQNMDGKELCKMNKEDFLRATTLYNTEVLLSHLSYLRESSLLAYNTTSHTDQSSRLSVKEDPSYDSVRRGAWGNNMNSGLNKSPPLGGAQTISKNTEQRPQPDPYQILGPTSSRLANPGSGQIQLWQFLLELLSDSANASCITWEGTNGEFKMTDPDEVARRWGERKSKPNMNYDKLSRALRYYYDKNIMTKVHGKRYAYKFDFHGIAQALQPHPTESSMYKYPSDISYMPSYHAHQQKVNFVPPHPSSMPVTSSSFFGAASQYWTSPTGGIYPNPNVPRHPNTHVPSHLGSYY
Procedure, shortened: (§1)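 In yeast, human transcription factors were expressed with a GST fusion, then pulled down on glutathione beads and given DNA barcodes. Pooled with a tag-only sample, they were exposed to 200 nmole of a 16-mer random double-stranded DNA library (Tris/NaCl/DTT/glycerol buffer, room temperature, 30 min), washed, crosslinked with 0.1% formaldehyde, proximity-ligated using BsaI/T4 ligase for 1 h at 37 °C, PCR-amplified and read on an Illumina NextSeq500. Each hexamer's frequency of reads for a factor, divided by the matching frequency for the tag-only sample, gives the binding signal.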

[2] = target: T2, ELK1 (Homo sapiens, UniProt P19419 1-428); conditions: protein: recombinant; tags: N-terminal GST; dsDNA, one strand shown
T2 sequence: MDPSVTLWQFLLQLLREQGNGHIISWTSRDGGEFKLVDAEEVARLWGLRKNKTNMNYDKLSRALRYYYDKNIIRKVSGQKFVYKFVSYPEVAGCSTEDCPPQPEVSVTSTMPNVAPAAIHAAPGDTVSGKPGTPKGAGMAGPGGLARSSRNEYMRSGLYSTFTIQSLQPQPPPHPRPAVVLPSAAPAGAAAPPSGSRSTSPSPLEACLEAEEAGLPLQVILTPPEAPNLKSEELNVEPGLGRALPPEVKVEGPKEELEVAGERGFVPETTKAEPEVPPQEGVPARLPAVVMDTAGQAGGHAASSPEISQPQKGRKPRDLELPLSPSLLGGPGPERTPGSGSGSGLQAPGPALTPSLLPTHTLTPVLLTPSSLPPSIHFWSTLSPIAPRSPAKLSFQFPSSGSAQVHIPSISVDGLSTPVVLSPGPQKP
Procedure, shortened: as §1

[3] = target: T3, GABPA (Homo sapiens, UniProt Q06546 1-454); conditions: protein: recombinant; tags: N-terminal GST; dsDNA, one strand shown
T3 sequence: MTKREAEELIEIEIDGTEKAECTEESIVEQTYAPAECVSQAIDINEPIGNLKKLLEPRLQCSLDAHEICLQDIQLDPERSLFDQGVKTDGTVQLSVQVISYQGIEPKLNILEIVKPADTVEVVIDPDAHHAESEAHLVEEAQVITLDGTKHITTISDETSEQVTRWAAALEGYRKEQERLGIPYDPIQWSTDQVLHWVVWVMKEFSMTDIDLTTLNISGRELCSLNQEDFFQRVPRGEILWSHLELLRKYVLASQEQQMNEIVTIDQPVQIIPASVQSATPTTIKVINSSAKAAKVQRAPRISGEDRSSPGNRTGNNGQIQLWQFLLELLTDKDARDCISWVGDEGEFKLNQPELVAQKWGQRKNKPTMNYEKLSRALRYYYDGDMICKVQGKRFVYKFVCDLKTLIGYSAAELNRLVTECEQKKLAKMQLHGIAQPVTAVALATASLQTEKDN
Procedure, shortened: as §1

[4] = target: T4, ERG (Homo sapiens, UniProt P11308 1-479); conditions: protein: recombinant; tags: N-terminal GST; dsDNA, one strand shown
T4 sequence: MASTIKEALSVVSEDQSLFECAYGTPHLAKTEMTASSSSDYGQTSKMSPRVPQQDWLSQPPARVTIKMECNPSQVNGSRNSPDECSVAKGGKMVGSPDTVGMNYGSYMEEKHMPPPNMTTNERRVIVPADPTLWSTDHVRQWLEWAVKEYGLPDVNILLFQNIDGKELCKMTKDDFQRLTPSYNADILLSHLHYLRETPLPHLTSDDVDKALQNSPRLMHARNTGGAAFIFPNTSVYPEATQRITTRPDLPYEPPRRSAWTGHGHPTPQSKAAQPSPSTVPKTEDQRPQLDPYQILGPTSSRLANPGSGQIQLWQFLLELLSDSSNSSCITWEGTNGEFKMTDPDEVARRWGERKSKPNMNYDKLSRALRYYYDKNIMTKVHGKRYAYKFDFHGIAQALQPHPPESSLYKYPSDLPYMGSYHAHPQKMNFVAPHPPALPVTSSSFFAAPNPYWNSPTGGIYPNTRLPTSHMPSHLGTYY
Procedure, shortened: as §1

[5] = target: ELF1 (Homo sapiens, UniProt P32519 1-619); conditions: protein: recombinant; tags: N-terminal GST; dsDNA, one strand shown
Procedure, shortened: as §1

[6] = target: T5, EHF (Homo sapiens, UniProt Q9NZC4 1-300); conditions: protein: recombinant; tags: N-terminal GST; dsDNA, one strand shown
T5 sequence: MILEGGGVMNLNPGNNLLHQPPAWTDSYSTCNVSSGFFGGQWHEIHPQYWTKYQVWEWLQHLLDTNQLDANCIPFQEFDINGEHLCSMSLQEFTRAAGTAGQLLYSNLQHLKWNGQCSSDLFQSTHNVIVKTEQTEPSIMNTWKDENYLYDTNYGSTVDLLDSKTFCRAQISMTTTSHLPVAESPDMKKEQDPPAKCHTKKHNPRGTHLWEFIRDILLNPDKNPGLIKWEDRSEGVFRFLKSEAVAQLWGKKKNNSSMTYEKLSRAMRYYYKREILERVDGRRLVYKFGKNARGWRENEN
Procedure, shortened: as §1

[7] = target: SPI1 (Homo sapiens, UniProt P17947 1-270); conditions: protein: recombinant; tags: N-terminal GST; dsDNA, one strand shown
Procedure, shortened: as §1

[8] = target: SPIB (Homo sapiens, UniProt Q01892 1-262); conditions: protein: recombinant; tags: N-terminal GST; dsDNA, one strand shown
Procedure, shortened: as §1

[9] = target: T6, ELK3 (Homo sapiens, UniProt P41970 1-407); conditions: protein: recombinant; tags: N-terminal GST; dsDNA, one strand shown
T6 sequence: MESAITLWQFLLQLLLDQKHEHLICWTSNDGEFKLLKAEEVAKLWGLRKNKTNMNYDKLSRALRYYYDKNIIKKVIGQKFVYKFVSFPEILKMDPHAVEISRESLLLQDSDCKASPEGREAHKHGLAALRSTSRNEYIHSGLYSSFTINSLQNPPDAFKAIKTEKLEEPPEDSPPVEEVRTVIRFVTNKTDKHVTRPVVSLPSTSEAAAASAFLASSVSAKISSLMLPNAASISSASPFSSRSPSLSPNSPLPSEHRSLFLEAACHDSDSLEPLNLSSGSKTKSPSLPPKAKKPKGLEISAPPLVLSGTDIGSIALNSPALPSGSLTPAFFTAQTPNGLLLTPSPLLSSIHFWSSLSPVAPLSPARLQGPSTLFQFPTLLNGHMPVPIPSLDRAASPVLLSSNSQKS
Procedure, shortened: as §1

[10] = target: T7, FEV (Homo sapiens, UniProt Q99581 1-238); conditions: protein: recombinant; tags: N-terminal GST; dsDNA, one strand shown
T7 sequence: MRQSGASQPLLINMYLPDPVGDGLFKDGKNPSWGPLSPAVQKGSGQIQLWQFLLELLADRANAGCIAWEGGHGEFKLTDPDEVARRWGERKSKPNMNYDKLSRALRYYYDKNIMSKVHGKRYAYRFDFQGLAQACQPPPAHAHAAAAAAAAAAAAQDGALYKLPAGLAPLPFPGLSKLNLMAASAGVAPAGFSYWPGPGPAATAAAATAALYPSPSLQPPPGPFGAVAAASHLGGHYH
Procedure, shortened: as §1

[11] = target: ETV5 (Homo sapiens, UniProt P41161 1-510); conditions: protein: recombinant; tags: N-terminal GST; dsDNA, one strand shown
Procedure, shortened: as §1

[12] = target: HSF1 (Homo sapiens, UniProt Q00613 1-529); conditions: protein: recombinant; tags: N-terminal GST; chain copies: 3; dsDNA, one strand shown
Procedure, shortened: as §1

[13] = target: T8, SPIC (Homo sapiens, UniProt Q8N5J4 1-248); conditions: protein: recombinant; tags: N-terminal GST; dsDNA, one strand shown
T8 sequence: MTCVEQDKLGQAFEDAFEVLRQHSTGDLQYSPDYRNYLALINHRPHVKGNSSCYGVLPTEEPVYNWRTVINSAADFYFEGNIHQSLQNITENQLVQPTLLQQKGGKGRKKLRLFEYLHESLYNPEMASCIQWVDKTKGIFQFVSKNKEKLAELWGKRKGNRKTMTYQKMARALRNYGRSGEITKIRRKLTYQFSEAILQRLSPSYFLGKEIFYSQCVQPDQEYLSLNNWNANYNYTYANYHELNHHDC
Procedure, shortened: as §1

[14] = target: ELF4 (Homo sapiens, UniProt Q99607 1-663); conditions: protein: recombinant; tags: N-terminal GST; dsDNA, one strand shown
Procedure, shortened: as §1

[15] = target: T9, ELK4 (Homo sapiens, UniProt P28324-2 1-405); conditions: protein: recombinant; tags: N-terminal GST; dsDNA, one strand shown
T9 sequence: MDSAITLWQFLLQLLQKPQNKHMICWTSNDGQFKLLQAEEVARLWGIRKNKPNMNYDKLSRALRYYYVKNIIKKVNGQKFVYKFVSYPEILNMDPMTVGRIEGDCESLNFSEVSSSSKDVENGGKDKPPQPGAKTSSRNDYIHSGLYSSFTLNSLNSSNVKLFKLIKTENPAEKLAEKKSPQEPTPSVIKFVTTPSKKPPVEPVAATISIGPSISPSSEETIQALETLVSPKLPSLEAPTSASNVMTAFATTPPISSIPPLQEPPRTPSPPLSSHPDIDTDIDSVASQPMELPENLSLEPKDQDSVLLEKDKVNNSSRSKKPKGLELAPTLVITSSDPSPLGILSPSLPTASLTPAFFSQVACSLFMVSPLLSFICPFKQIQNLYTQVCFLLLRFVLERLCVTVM
Procedure, shortened: as §1

[16] = target: T10, ETV2 (Homo sapiens, UniProt O00321 1-342); conditions: protein: recombinant; tags: N-terminal GST; dsDNA, one strand shown
T10 sequence: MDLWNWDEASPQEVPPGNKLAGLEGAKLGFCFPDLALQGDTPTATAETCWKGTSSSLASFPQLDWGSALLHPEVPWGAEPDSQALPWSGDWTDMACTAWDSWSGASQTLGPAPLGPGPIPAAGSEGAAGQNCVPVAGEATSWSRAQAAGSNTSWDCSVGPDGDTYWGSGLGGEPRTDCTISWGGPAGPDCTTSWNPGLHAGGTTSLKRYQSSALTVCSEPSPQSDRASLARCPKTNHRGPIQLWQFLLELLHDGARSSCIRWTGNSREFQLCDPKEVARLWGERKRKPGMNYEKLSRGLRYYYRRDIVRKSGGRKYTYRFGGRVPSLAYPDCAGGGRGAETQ
Procedure, shortened: as §1

[17] = target: T11, ELF3 (Homo sapiens, UniProt P78545 1-371); conditions: protein: recombinant; tags: N-terminal GST; dsDNA, one strand shown
T11 sequence: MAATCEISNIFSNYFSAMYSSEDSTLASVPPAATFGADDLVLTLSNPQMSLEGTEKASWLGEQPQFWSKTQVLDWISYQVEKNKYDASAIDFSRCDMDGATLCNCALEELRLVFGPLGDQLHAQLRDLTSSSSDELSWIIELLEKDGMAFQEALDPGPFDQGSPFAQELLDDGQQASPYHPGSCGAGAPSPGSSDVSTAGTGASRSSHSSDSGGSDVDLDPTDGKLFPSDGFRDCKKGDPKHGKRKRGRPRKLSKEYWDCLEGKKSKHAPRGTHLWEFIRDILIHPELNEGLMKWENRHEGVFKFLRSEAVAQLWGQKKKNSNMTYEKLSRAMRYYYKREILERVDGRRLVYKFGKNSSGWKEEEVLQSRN
Procedure, shortened: as §1

[18] = target: CRX (Homo sapiens, UniProt O43186 1-299); conditions: protein: recombinant; tags: N-terminal GST; dsDNA, one strand shown
Procedure, shortened: as §1

[19] = target: ETV1 (Homo sapiens, UniProt P50549 1-477); conditions: protein: recombinant; tags: N-terminal GST; dsDNA, one strand shown
Procedure, shortened: as §1

ETV5, sequence (P41161 whole entry): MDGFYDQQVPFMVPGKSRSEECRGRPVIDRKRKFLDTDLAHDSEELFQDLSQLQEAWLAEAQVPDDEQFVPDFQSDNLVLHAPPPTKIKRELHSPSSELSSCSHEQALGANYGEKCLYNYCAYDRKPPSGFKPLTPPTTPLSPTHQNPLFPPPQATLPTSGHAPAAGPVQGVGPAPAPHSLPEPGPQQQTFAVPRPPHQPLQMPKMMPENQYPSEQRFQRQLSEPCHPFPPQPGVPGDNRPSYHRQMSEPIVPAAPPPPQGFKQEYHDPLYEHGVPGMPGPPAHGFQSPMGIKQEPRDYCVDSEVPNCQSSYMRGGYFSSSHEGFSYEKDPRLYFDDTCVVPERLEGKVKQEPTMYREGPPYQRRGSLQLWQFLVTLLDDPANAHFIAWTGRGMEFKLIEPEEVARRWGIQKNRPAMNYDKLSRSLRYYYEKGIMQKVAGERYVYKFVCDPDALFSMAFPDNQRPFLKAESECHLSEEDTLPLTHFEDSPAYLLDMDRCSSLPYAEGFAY
HSF1, sequence (Q00613 whole entry): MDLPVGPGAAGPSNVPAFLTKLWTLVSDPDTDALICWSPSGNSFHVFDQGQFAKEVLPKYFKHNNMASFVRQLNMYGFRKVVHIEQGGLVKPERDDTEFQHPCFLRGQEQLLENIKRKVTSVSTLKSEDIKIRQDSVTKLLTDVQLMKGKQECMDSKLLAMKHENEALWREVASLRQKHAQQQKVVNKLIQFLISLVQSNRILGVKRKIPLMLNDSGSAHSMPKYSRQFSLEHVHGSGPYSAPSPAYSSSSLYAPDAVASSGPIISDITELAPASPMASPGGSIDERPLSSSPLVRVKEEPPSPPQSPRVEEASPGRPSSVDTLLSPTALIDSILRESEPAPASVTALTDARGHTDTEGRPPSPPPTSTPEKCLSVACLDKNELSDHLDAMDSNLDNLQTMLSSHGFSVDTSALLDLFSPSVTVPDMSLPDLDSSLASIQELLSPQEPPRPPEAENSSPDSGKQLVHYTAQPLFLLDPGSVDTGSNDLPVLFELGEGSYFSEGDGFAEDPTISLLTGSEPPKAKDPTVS
CRX, sequence (O43186 whole entry): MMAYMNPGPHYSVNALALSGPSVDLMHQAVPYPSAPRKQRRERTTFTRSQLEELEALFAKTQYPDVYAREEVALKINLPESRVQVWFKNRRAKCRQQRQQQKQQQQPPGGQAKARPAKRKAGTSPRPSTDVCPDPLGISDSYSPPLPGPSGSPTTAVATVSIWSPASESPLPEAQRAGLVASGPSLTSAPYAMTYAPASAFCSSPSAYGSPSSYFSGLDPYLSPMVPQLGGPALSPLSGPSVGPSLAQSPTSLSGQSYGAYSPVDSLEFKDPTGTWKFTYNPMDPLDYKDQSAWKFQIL
SPIB, sequence (Q01892 whole entry): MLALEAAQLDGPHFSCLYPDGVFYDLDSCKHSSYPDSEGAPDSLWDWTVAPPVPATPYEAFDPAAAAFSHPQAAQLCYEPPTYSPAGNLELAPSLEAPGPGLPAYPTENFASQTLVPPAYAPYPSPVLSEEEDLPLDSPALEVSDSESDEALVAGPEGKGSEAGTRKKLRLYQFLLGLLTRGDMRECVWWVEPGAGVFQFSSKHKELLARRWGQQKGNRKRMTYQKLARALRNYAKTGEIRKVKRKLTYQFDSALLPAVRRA
ELF1, sequence (P32519 whole entry): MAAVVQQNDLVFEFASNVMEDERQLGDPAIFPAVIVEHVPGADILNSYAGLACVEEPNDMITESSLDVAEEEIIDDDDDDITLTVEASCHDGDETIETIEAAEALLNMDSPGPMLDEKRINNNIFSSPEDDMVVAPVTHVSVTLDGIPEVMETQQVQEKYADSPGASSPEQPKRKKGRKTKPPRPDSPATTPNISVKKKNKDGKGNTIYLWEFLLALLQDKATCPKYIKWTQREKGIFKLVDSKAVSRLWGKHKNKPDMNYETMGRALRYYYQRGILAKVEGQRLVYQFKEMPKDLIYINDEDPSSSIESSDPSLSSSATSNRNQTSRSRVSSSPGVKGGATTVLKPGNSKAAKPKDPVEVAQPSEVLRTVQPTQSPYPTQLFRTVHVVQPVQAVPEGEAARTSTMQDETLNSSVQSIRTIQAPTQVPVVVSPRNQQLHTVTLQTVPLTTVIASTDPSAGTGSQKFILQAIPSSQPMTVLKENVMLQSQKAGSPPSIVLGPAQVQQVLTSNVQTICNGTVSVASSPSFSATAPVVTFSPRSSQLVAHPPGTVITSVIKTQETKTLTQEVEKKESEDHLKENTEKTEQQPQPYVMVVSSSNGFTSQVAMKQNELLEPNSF
ELF4, sequence (Q99607 whole entry): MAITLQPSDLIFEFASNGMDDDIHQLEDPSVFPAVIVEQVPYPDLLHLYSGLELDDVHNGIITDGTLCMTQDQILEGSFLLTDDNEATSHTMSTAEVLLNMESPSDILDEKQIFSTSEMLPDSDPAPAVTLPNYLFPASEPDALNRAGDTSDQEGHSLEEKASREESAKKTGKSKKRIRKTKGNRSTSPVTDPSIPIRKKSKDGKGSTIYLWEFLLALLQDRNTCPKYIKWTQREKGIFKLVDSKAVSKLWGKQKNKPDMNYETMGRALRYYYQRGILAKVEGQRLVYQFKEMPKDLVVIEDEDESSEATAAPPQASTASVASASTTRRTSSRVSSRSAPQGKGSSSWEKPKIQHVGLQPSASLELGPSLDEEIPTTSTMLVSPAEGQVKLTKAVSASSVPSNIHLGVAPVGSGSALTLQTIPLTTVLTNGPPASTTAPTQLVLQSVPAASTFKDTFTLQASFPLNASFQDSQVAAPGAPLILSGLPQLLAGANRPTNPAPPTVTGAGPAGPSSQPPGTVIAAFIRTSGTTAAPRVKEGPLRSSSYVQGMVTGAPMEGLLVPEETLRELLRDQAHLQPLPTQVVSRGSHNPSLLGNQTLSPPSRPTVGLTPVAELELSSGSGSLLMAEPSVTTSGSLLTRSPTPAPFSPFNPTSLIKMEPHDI
ETV1, sequence (P50549 whole entry): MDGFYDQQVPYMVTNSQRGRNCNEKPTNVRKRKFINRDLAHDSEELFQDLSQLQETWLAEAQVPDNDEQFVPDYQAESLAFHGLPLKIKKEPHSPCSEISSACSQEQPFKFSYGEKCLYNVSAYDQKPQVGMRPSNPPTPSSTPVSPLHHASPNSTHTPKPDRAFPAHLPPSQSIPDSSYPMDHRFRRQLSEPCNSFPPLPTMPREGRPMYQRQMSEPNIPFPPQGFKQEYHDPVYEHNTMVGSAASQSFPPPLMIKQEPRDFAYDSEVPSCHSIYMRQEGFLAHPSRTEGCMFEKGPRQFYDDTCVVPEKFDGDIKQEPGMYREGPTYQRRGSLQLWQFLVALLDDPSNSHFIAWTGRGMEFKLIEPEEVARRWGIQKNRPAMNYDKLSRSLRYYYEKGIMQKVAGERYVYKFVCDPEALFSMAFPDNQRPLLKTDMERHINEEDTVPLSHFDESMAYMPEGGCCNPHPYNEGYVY

Sequence: AACAAC
- binding signal [1]: 1.24 fold enrichment (6-mer frequency, TF over GST control)
- binding signal [2]: 1.31 fold enrichment (6-mer frequency, TF over GST control)
- binding signal [3]: 1.24 fold enrichment (6-mer frequency, TF over GST control)
- binding signal [4]: 1.29 fold enrichment (6-mer frequency, TF over GST control)
- binding signal [5]: 1.3 fold enrichment (6-mer frequency, TF over GST control)
- binding signal [6]: 1.29 fold enrichment (6-mer frequency, TF over GST control)
- binding signal [7]: 1.3 fold enrichment (6-mer frequency, TF over GST control)
- binding signal [8]: 1.23 fold enrichment (6-mer frequency, TF over GST control)
- binding signal [9]: 1.34 fold enrichment (6-mer frequency, TF over GST control)
- binding signal [10]: 1.26 fold enrichment (6-mer frequency, TF over GST control)
- binding signal [11]: 1.24 fold enrichment (6-mer frequency, TF over GST control)
- binding signal [12]: 1.14 fold enrichment (6-mer frequency, TF over GST control)
- binding signal [13]: 1.2 fold enrichment (6-mer frequency, TF over GST control)
- binding signal [14]: 1.26 fold enrichment (6-mer frequency, TF over GST control)
- binding signal [15]: 1.27 fold enrichment (6-mer frequency, TF over GST control)
- binding signal [16]: 1.34 fold enrichment (6-mer frequency, TF over GST control)
- binding signal [17]: 1.31 fold enrichment (6-mer frequency, TF over GST control)
- binding signal [18]: 1.04 fold enrichment (6-mer frequency, TF over GST control)
- binding signal [19]: 1.23 fold enrichment (6-mer frequency, TF over GST control)
